Screen size: about 5,500 compounds; about 2,000 (36%) were called active. Not shown: some 18% with an inconclusive outcome. No stated cut-off is given here; in the data, active means normalized growth mostly below about 0.91 (no sharp cut-off); inconclusive means no clear call, values can overlap the other calls; inactive means mostly above about 0.92. The list shows a part of the results.
Experiment: chemical genetic growth profiling, strain panel (AID 1159580);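 further: tested at 20 µM; growth read once vehicle control cultures reached saturation at 30 °C; 1 = growth at the plate median or of vehicle wells; lower values mean less growth of the strain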
Settings: growth OD

Measured: normalized growth

COC(=O)C[C@H]1C(C)(C)[C@@H](O)[C@@H]2CC3=C4CC(O)O[C@@H](c5ccoc5)[C@]4(C)CCC3[C@@]1(C)C2=O (some centres not stated)
inactive: S. cerevisiae deletion strains, locus YJL187C, strain SWE1, hits give low values 1.03 | S. cerevisiae deletion strains, locus YJR066W, strain TOR1, hits give low values 0.962 | S. cerevisiae deletion strains, locus YJR075W, strain HOC1, hits give low values 0.99 | S. cerevisiae deletion strains, locus YKL009W, strain mrt4, hits give low values 0.985 | S. cerevisiae deletion strains, locus YKL068W, hits give low values 0.98 | S. cerevisiae deletion strains, locus YKL085W, strain MDH1 (second series), hits give low values 0.99 | S. cerevisiae deletion strains, locus YKL085W, strain MDH1, hits give low values 0.99 | S. cerevisiae deletion strains, locus YKL160W, strain elf1, hits give low values 0.998 | S. cerevisiae deletion strains, locus YKL190W, strain CNB1, hits give low values 1 | S. cerevisiae deletion strains, locus YKR001C, strain vps1, hits give low values 0.98 | S. cerevisiae deletion strains, locus YKR026C, strain gcn3, hits give low values 1.02 | S. cerevisiae deletion strains, locus YKR091W, strain srl3, hits give low values 1.01 | S. cerevisiae deletion strains, locus YLL001W, strain dnm1, hits give low values 0.994 | S. cerevisiae deletion strains, locus YLL026W, hits give low values 1.02 | S. cerevisiae deletion strains, locus YLL041C, strain sdh2, hits give low values 1.02 | S. cerevisiae deletion strains, locus YLR027C, strain aat2, hits give low values 1.04 | S. cerevisiae deletion strains, locus YLR039C, strain RIC1, hits give low values 0.981 | S. cerevisiae deletion strains, locus YLR058C, strain SHM2, hits give low values 1 | S. cerevisiae deletion strains, locus YLR102C, strain apc9, hits give low values 0.99 | S. cerevisiae deletion strains, locus YLR113W, strain HOG1, hits give low values 0.971 | S. cerevisiae deletion strains, locus YLR221C, strain rsa3, hits give low values 1.06 | S. cerevisiae deletion strains, locus YLR258W, strain gsy2, hits give low values 0.99 | S. cerevisiae deletion strains, locus YLR262C, strain YPT6 (second series), hits give low values 1.01 | S. cerevisiae deletion strains, locus YLR268W, strain sec22, hits give low values 1.02 | S. cerevisiae deletion strains, locus YLR320W, strain mms22, hits give low values 1.06 | S. cerevisiae deletion strains, locus YLR342W, strain FKS1, hits give low values 1.02 | S. cerevisiae deletion strains, locus YLR357W, strain rsc2, hits give low values 1.04 | S. cerevisiae deletion strains, locus YLR370C, strain arc18, hits give low values 1 | S. cerevisiae deletion strains, locus YLR371W, strain rom2, hits give low values 0.96 | S. cerevisiae deletion strains, locus YLR384C, strain iki3, hits give low values 0.999 | S. cerevisiae deletion strains, locus YLR418C, strain cdc73, hits give low values 0.946 | S. cerevisiae deletion strains, locus YML016C, strain PPZ1, hits give low values 1.01 | S. cerevisiae deletion strains, locus YML032C, strain rad52, hits give low values 0.983 | S. cerevisiae deletion strains, locus YML120C, strain ndi1, hits give low values 0.995 | S. cerevisiae deletion strains, locus YML124C, strain tub3, hits give low values 0.981 | S. cerevisiae deletion strains, locus YMR058W, strain fet3, hits give low values 1.04 | S. cerevisiae deletion strains, locus YMR078C, strain ctf18, hits give low values 0.957 | S. cerevisiae deletion strains, locus YMR125W, strain sto1, hits give low values 1.02 | S. cerevisiae deletion strains, locus YMR129W, hits give low values 1.02 | S. cerevisiae deletion strains, locus YMR205C, strain PFK2, hits give low values 1.03 | S. cerevisiae deletion strains, locus YMR223W, strain ubp8, hits give low values 0.988 | S. cerevisiae deletion strains, locus YMR231W, strain pep5, hits give low values 1.02 | S. cerevisiae deletion strains, locus YMR263W, strain SAP30, hits give low values 0.983 | S. cerevisiae deletion strains, locus YMR307W, strain GAS1, hits give low values 1.09 | S. cerevisiae deletion strains, locus YNL067W, strain RPL9B, hits give low values 0.967 | S. cerevisiae deletion strains, locus YNL071W, strain lat1, hits give low values 1 | S. cerevisiae deletion strains, locus YNL153C, strain GIM3, hits give low values 0.978 | S. cerevisiae deletion strains, locus YNL183C, strain NPR1, hits give low values 0.987 | S. cerevisiae deletion strains, locus YNL209W, strain ssb2, hits give low values 1 | S. cerevisiae deletion strains, locus YNL233W, strain BNI4, hits give low values 1.02 | S. cerevisiae deletion strains, locus YNL248C, strain rpa49, hits give low values 1.05 | S. cerevisiae deletion strains, locus YNL250W, strain rad50, hits give low values 0.944 | S. cerevisiae deletion strains, locus YNL271C, strain bni1, hits give low values 0.981 | S. cerevisiae deletion strains, locus YNL298W, strain CLA4, hits give low values 0.981 | S. cerevisiae deletion strains, locus YNL307C, strain MCK1, hits give low values 0.994 | S. cerevisiae deletion strains, locus YNL322C, strain KRE1 (second series), hits give low values 1.04 | S. cerevisiae deletion strains, locus YNR049C, strain mso1, hits give low values 1.01 | S. cerevisiae deletion strains, locus YNR052C, strain pop2, hits give low values 0.975 | S. cerevisiae deletion strains, locus YOL006C, strain TOP1, hits give low values 1.12 | S. cerevisiae deletion strains, locus YOL012C, strain htz1 0.701 | S. cerevisiae deletion strains, locus YOL147C, strain pex11, hits give low values 0.985 | S. cerevisiae deletion strains, locus YOR001W, strain rrp6, hits give low values 1.06 | S. cerevisiae deletion strains, locus YOR061W, strain CKA2, hits give low values 1 | S. cerevisiae deletion strains, locus YOR069W, strain VPS5, hits give low values 1.01 | S. cerevisiae deletion strains, locus YOR070C, strain gyp1, hits give low values 1.02 | S. cerevisiae deletion strains, locus YOR080W, strain dia2, hits give low values 1.03 | S. cerevisiae deletion strains, locus YOR083W, strain WHI5, hits give low values 0.988 | S. cerevisiae deletion strains, locus YOR106W, strain vam3, hits give low values 0.954 | S. cerevisiae deletion strains, locus YOR136W, strain idh2, hits give low values 0.999 | S. cerevisiae deletion strains, locus YOR144C, strain elg1, hits give low values 0.99 | S. cerevisiae deletion strains, locus YOR184W, strain ser1, hits give low values 1.03 | S. cerevisiae deletion strains, locus YOR231W, strain MKK1, hits give low values 0.983 | S. cerevisiae deletion strains, locus YOR265W, strain rbl2, hits give low values 1 | S. cerevisiae deletion strains, locus YOR270C, strain vph1, hits give low values 1.05 | S. cerevisiae deletion strains, locus YOR290C, strain snf2, hits give low values 0.953 | S. cerevisiae deletion strains, locus YOR316C, strain cot1, hits give low values 0.985 | S. cerevisiae deletion strains, locus YPL051W, strain arl3, hits give low values 1.04 | S. cerevisiae deletion strains, locus YPL078C, strain atp4, hits give low values 0.976 | S. cerevisiae deletion strains, locus YPL106C, strain sse1, hits give low values 1.04 | S. cerevisiae deletion strains, locus YPL240C, strain hsp82, hits give low values 1.01 | S. cerevisiae deletion strains, locus YPL256C, strain CLN2, hits give low values 1.01 | S. cerevisiae deletion strains, locus YPR119W, strain clb2, hits give low values 0.977 | S. cerevisiae deletion strains, locus YPR141C, strain kar3, hits give low values 0.977 | S. cerevisiae deletion strains, locus YPR163C, strain tif3, hits give low values 0.989 | S. cerevisiae deletion strains, locus YPR167C, strain met16, hits give low values 0.971 | S. cerevisiae deletion strains, strain wtn01, hits give low values 1 | S. cerevisiae strains, strain wild type, hits give low values 1.03

From PubChem BioAssay AID1159580 (chemical genetic matrix, 2015)
